# Source: PubChem BioAssay
# This is a sample that favours compounds with a hit; in the whole collection about 3.1% have one here.
# Cl transport mod: modulates chloride dependent transport by human KCC2. KCC2 cells, thallium flux FluoZin-2 fluorescence. B-score of Tl+ flux slope (higher = more flux/activation; lower = inhibition) at 10 µM. 190,000 tested, 2.2% active. AID 1456;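 active means thallium flux slope and its plate-corrected score both differing from the plate sample mean at a set confidence after two filtering rounds, in either direction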;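 further: slope of fluorescence scaled to starting intensity during 10 to 20 s after thallium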
# EP2 modulator: modulators of human EP2 prostaglandin E2 receptor | P43116 | EP2-expressing cells, cAMP HTRF FRET, PGE2 co-stimulation | induction, % at 25 µM | 260,000 tested, 0.83% active | AID 940;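 active means compounds whose cAMP rise, as percent of the full-agonist control response, exceeds 60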;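 further: rat C6 glioma line stably carrying human EP2 under a CMV promoter; the protocol text gives 20 µM as final concentration; 100% = response of wells given 1 µM PGE2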
# EP2 antag: blocks the human prostaglandin E2 receptor EP2; P43116; C6 glioma cells expressing human EP2, cAMP TR-FRET; cells stimulated with saturating PGE2; inhibition, % at 25 µM; 260,000 tested, 0.52% active;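 active means percent inhibition above 40 after rounding to a whole number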;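 further: rat C6 glioma host cells with rolipram phosphodiesterase inhibitor present; the protocol text gives 20 µM as final concentration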
# S1P3 antagonist: S1P3 (human) receptor antagonism; inhibition, % at 4.98 µM; CHO S1P3 NFAT-BLA reporter, FRET fluorescence, antagonist mode; 170,000 tested, 0.27% active; Q99500; AID 485;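 active means inhibition above the plate cutoff, the mean inhibition of test wells on that plate plus 3 SD, cut at about 28% in these data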;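 further: cells challenged with S1P at its EC80 of 0.8 µM; blue over green emission ratio from cleaved BLA substrate after 4 h stimulation; 0% = S1P-stimulated wells and 100% = unstimulated DMSO-only wells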
# Target sequence (Q99500 whole entry, looked up): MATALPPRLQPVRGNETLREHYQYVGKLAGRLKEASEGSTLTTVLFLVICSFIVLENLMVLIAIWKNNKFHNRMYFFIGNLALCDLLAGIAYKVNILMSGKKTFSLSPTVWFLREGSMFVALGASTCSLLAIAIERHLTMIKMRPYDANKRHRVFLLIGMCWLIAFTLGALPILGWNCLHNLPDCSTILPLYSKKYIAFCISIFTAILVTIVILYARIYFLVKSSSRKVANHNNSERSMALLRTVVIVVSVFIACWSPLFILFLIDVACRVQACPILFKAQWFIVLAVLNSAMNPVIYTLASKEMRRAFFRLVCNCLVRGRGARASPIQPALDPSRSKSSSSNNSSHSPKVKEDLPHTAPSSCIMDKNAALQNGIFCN
# Numbers without * were called inactive; i = inactive; / = no result shown; + = active, no number; ! = a repeat was not active.
SMILES,Cl transport mod,EP2 modulator,EP2 antag,S1P3 antagonist
Cc1cc2nc3ccc(=[N+](C)C)cc-3sc2cc1N,-0.516,-413.4,+,-9.9
O=C(c1nccs1)C1CCN(C(=O)Cc2ccccc2Cl)CC1,/,-32.1,/,/
Cc1ccc(C(=O)NC(=S)NCc2cccnc2)cc1C,0.338,-42.2,5.7,9.1
COCCCN[C@@H]1CCN(Cc2ccc(F)cc2)C[C@H]1O,/,-22.1,2.8,/
O=C(CSc1nnnn1Cc1ccccc1)c1ccc(F)cc1,-0.825,-45.1,3.4,0.3
CCC(=O)NC1=C(Cl)C(=O)C(NC(=O)CC)=C(Cl)C1=O,-3.31,-49.2,117.4*,-5.8
CCOC(=O)c1sc(-c2ccc(OC)cc2)cc1NC(C)=O,0.666,12.7,40.1*,-5.5
NS(=O)(=O)c1ccc(N=Nc2c(O)c(C(=O)O)cc3ccccc23)cc1,0.539,-24.3,50.2*!,4.0
Oc1ccccc1C=NCCCCCCN=Cc1ccccc1O,-0.601,62.4*,4.6,-4.9
C#CCN(Cc1ccco1)C(=O)c1cc(COc2ccc(F)cc2Cl)on1,-1.62,-47.4,4.1,8.4
O=C(O)C1=C/C(=C(/c2ccccc2)c2cc(C(=O)O)c(O)c3ccccc23)c2ccccc2C1=O,/,3.4,39.8*!,/
CCC(C)(C)n1nnnc1C(c1cccc(OC)c1OC)N1CCN(Cc2ccccc2)CC1 (configuration not stated),/,-12.2,10.2,/
CC[n+]1c(/C=C2\Sc3cc(C)ccc3N2C)ccc2ccccc21,/,-44.1,44.8*,/
CCn1c(=O)oc2cc(S(=O)(=O)NCCc3cc4c(cc3OC)CCC4)ccc21,/,-47.7,1.6,/
COc1ccc2cc(C)c3nnc(SCC(=O)N4CCCCC4C)n3c2c1 (configuration not stated),/,-60.3,16.6,/
CCn1c(Cc2ccccc2)nnc1SCC(N)=O,/,6.3,20.9,/
Cc1cc(-c2cncnc2C2CCCN(CC(=O)Nc3nccs3)C2)on1 (configuration not stated),/,-16.1,/,/
CCCn1c(NC2CCCCC2)nc2c1c(=O)n(C)c(=O)n2C,/,-5.7,6.9,/
CN(C)NC(=S)Nc1cccc(C(F)(F)F)c1,0.205,-1.3,15.5,7.1
CNc1ncc(CN(Cc2ccco2)Cc2ccc(C)o2)cn1,/,9.7,5.2,/
Nc1ncnc2c1ncn2[C@@H]1O[C@H](CO)[C@@H](O)[C@H]1O,0.0961,30.3,13.4,-6.6
Cc1[nH]n(-c2ccc(Cl)cc2)c(=O)c1/C=N/c1nnc(-c2ccccc2)s1,45*,-26.7,5.3,3.1
CCCCOC(=O)C(C)Nc1n[nH]c(=S)[nH]c1=O (configuration not stated),/,6.5,36.0,/
CCOC(=O)C(C)Oc1cccc2c(=O)n(CC(=O)NCCc3ccccc3)ccc12 (configuration not stated),-0.861,-16.7,9.3,19.2
O=S(=O)(O)c1ccc2c(N=Nc3cccc4ccccc34)c(O)c(S(=O)(=O)O)cc2c1,/,-16.7,56.8*,/
SMILES,Cl transport mod,EP2 modulator,EP2 antag,S1P3 antagonist
CC1Cc2ccccc2N1C(=O)c1ccc2snnc2c1 (configuration not stated),/,14.6,8.7,25.1
Cc1cccn2c(=O)c(/C=C3\SC(=S)NC3=O)c(N3CCN(C)CC3)nc12,/,25.0,9.7,/
CC(=O)c1ccc(S(=O)(=O)N2CCCCCC2)cc1,/,-26.9,94.5*,/
O=[N+]([O-])c1ccc2c(N=Nc3ccc4ccccc4c3O)c(O)cc(S(=O)(=O)O)c2c1,/,-39.0,50.5*,/
Cn1c(-c2ccc3c(c2)OCO3)cnc1NCc1ccccc1,0.63,-9.9,4.5,-37.1
CCOc1cc(/C=N/NC(N)=O)cc(Br)c1OCc1ccccc1F,0.125,62.1*,5.2,6.4
CCn1c2ccccc2c2cc(NC(=O)C(=O)NCCCOC)ccc21,/,-65.6,11.3,/
O=c1oc2ccccc2c2c1nnn2C1CCN(Cc2ccccc2)CC1,/,-90.7,73.7*,/
O=C(Nc1cc(S(=O)(=O)N2CCOCC2)ccc1O)c1ccc(NS(=O)(=O)c2ccc(Cl)s2)cc1,1.11,23.8,1.8,0.5
O=C(NC(=S)N1CCN(Cc2ccc3c(c2)OCO3)CC1)c1cccc(Br)c1,79.4*,-37.5,5.8,1.3
O=C(NCc1ccc2c(c1)OCO2)c1ccc(CSCc2ccc(Cl)cc2)o1,-0.353,-83.8,6.6,-2.3
COC(=O)Cn1cnc2sc(C)c(-c3ccc(F)cc3)c2c1=O,/,14.8,11.6,/
COc1ccc(NC(=O)N(CCc2ccccc2)Cc2cc3cc(OC)ccc3[nH]c2=O)cc1,/,-33.8,25.5,/
CCN(CC)C(=O)c1sc2[nH]c(=S)n(-c3ccccc3)c(=O)c2c1C,/,60.7*,9.8,/
O=S(=O)(NCc1csc(-c2cccs2)n1)c1cccs1,-4.11,-1.9,8.8,11.6
CC(C)(C)OC(=O)N1CCC[C@@H](C(=O)c2ccc(F)cc2)C1,/,-14.6,/,/
CCc1c(C)sc2nc(C)nc(SCC(=O)Nc3ccccc3OC)c12,/,66.2*,8.8,/
CC1CC(C)CN(C(=O)Cn2c(SCC(=O)Nc3ccccc3)nc3ccccc32)C1 (configuration not stated),/,23.8,12.1,/
CCOc1ncccc1C(=O)Nc1nc(C(C)(C)C)cs1,/,63.5*,0.3,-18.9
CN(c1ccc(C(=O)N2CCOCC2)cc1)S(C)(=O)=O,/,-8.0,146.3*,/
COc1cc(NC(=O)c2ccc(Cl)cc2)c(OC)cc1NC(=O)CN1CCOCC1,-5.25*,-2.0,0.6,12.3
Cc1ccc(N2C(=O)c3ccccc3C2=O)cc1,0.769,9.8,8.5,-1.3
C=CCNC(=S)Nc1sc2c(c1C(=O)OCC)CC(C)(CC)OC2 (configuration not stated),22.1*,39.8,12.9,-0.3
O=C(NC1(c2ccc3c(c2)OCO3)CCCC1)c1ccc(N2CCCCS2(=O)=O)cc1,/,-48.9,/,/
Cc1ccc(CN(CCCn2ccnc2)Cc2ccccc2Cl)o1,/,29.7,7.5,/
SMILES,Cl transport mod,EP2 modulator,EP2 antag,S1P3 antagonist
COCC(=O)N1CCC[C@H]1Cn1nc(-c2ccc3c(c2)OCO3)ccc1=O,/,-33.8,/,/
CCOC(=O)C1=C(N)OC2=C(C(=O)CC(C)(C)C2)C1c1ccc(C)cc1 (configuration not stated),/,78.7*,15.2,/
COC(=O)NCC(c1cccnc1)N1CCOCC1 (configuration not stated),0.24,0.2,9.1,-5.8
Cc1nn(CC(=O)NC2CCCCC2C)c(=O)c2cc3ccsc3n12 (configuration not stated),/,12.9,/,/
O=C(NNC(=S)Nc1cccc2ccccc12)c1cccc(Br)c1,13.8*,-41.2,17.4,/
CCOC(=O)CSC1=NC(=O)/C(=C\c2ccc(OC(C)=O)cc2)S1,/,-39.5,53.4*,/
CC1(C)Cc2c(sc3[nH]c(=S)n(Cc4ccccc4)c(=O)c23)CO1,80.6*,16.6,19.8,/
